Source: PubChem BioAssay (NCI)
This is part of a sample that, as a whole, favours compounds with a hit. Of some 83,000 tested, about 20% had one in any assay.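 Results are percent growth after 48 hours of single-concentration exposure. 100 means growth as in untreated cells, lower positive values show inhibition; negative values down to -100 show cell death.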 Calls of active or inactive are those of the source. How the source made its calls: active means growth percent below 10; inactive means the rest.

system: HL-60(TB) leukemia; test: NCI-60 one-dose screen, 48 h (100 = growth as untreated, 0 = no growth, -100 = all killed); conditions: 10 µM unless noted

SMILES	growth
CCCCCCCCCCCCCCCCCCOc1ccc(CC(=O)OCC[N+]2(C)CCCC2)cc1	101% (inactive)
CN=S(=O)(OCCCCCOS(=O)(=NC)c1ccc(C)cc1)c1ccc(C)cc1 (centres undefined)	70.7% (inactive)
COc1ccc(NC(=O)Cn2c(=O)sc3c(-c4ccc(Cl)cc4)cc(-c4ccc(Cl)cc4)nc32)cc1	80% (inactive)
O=C1c2ccccc2-c2cn(Cc3ccccc3)c3cccc(c23)C1c1cccnc1 (centres undefined)	16.3% (inactive)
